RXFP1 ag: RXFP1 (human) receptor agonism | Q9HBX9 | HEK293T-RXFP1 cAMP TR-FRET, 30 min; response scale: percent of porcine relaxin response, buffer zero | Potency, µM (titrated, usually from 57.5 µM), most hits filed as activators | actives 0.3% (n = 370,000) | AID 2676; active = well fitted activation curve with a large enough effect; inconclusive = small, poorly fitted or top-dose-only effect; also: nearly all actives have a fitted effect of over 60% in size
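HEK293T cells stably expressing RXFP1 were pretreated with the PDE4 inhibitor Ro 20174, exposed to compounds for 30 min at 37C, lysed, and cAMP was read by TR-FRET. Data normalized to buffer (basal) and 29 nM porcine relaxin (100%).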
gsp antag: gsp mutant antagonism. actives 0.4% (n = 340,000). Potency, µM (top dose mostly 76.9 µM), hits mostly inhibitors. gsp-mutant cells, cAMP HTRF, 30 min; calls by dose curve; cell line not stated here;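 also: intracellular cAMP measured with PDE inhibitor Ro 20-1724 present during compound exposure; nearly all actives have a fitted effect of over 65% in size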
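Cells, 2000/well, grown 16–24 h in DMEM 10% FBS with 0.5 mg/ml G418, then compounds plus […] (300 uM addition stock), 30 min at 37C. cAMP read by HTRF (cAMP-d2 and anti-cAMP antibody-K in lysis buffer) after 30 min RT.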
Akt phos inh: blocks phosphorylation of Akt | Neuro2A IGF-stimulated pAkt S473 HTRF, 20 min; active compounds read low | activity change, % for hits at 50 µM | actives 0.32% (n = 360,000); in the data active = activity change below about -80%; inconclusive = mostly about -51% to -80%
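Neuro2A cells (4,500/well, DMEM with 0.5% FBS) were treated with compound at a single 50 µM final concentration, stimulated with 6 nM IGF for 20 min at 37 °C, and lysed. Phospho-Akt Ser473 was read by HTRF as 665/615 ratio ×10^4.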
RXFP1 antag: RXFP1 (human) relaxin receptor antagonism. HEK293-RXFP1, relaxin-stimulated cAMP HTRF, 30 min; active compounds read low. activity change, negative = inhibition, % at 57.5 µM. actives 0.59% (n = 350,000). AID 1259400;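 active = activity change of -60% or lower, but not beyond a set lower limit; inconclusive = change between -60% and -40%, or beyond the set limit; inactive = change above -40%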
ClpP mod: qHTS Assay for Activators of ClpP; purified B. subtilis ClpP, FRET peptide cleavage, 20 min; ATP-dependent Clp protease proteolytic subunit (Bacillus subtilis (strain 168)), P80244; actives 1.9% (n = 340,000); Potency, µM (series often up to 57.5 µM); active = well fitted falling curve with a large enough effect; inconclusive = small, poorly fitted or top-dose-only effect; inactive = no such curve, though single readings can be large or run the other way; also: the source files actives as falling curves though it sought activators and does not explain the sign; nearly all actives have a fitted effect of over 65% in size
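ClpP 10 microg/mL final, pH 8 Tris/KCl buffer with BSA, glycerol, Tween-20; compound pinned in; FRET-FV substrate; RT 20 min; Ex320/Em430; ΔFRET vs ADEP 5.8 microM, DMSO, no enzyme.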
gsp ag: activates gsp, the McCune-Albright syndrome mutation; gsp mutant cells, cAMP HTRF, 30 min; Potency, µM (highest dose often 76.9 µM), actives largely listed as activators; actives 0.13% (n = 340,000); AID 624287; active = well fitted activation curve with a large enough effect; inconclusive = small, poorly fitted or top-dose-only effect, or another doubt; inactive = no such curve, though single readings can be large or run the other way; cell line not stated here;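 also: phosphodiesterase inhibitor Ro 20-1724 added with compounds to block cAMP breakdown; nearly all actives have a fitted effect of over 60% in size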
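Cells stably selected in G418 were plated at 2000/well, grown 16-24 hr, then given compounds in DMSO with the PDE inhibitor […] (300 uM solution added) for 30 min at 37C; cAMP was read by HTRF.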
Numbers stand for hits; n = inactive; u = inconclusive; x = no result given; ! = not active in a repeat; [ ] = another dose, or the depositor's remark. Shown are actives, neighbours in structure and some others; about 2.7% of the full set was active somewhere.

SMILES	RXFP1 ag	gsp antag	Akt phos inh	RXFP1 antag	ClpP mod	gsp ag
COc1ccc(S(=O)(=O)N2CCCCCC2)cc1C(=O)N(C)CC(=O)Nc1ccc(F)cc1	n	n	n	n	x	n[15.4 µM]
Cc1cccc(NS(=O)(=O)c2ccc3c(c2)OCC(C(=O)N2CCCC2)O3)c1C (stereo not given)	n	x	x	n	n	x
CC(=O)N1CCN(CC(O)COc2ccc(S(=O)(=O)N3CCOCC3)cc2)CC1 (stereo not given)	n	n	n	n	n	u
C=CCOc1c(Cl)cc(CNc2ccc(N(C)C)cc2)cc1OC	n	u	n	-103	n	n
O=C(C[n+]1cccc(O)c1)Nc1ccc(Br)cc1	n	n	n	n	28µM	n[15.4 µM]
COc1ccc(OC)c(C2C3CN(C(C)C)CC=C3C(C#N)=C(N)C2(C#N)C#N)c1 (stereo not given)	n	n	n	n	n	n
COc1ccc(S(=O)(=O)N2CCOCC2)cc1NC(=O)c1c(-c2ccccc2)noc1C	n	n	n	n	n	n[15.4 µM]
Cc1ccc(-n2nc3c(c2NC(=O)c2ccco2)CS(=O)C3)c(C)c1 (stereo not given)	n	n	n	n	25µM	n
CSc1cccc(NC(=O)Cn2c3ncccc3c(=O)n2-c2ccc(C)cc2)c1	n	x	x	n	25.1µM	x
COCCOc1cc(NC(=O)c2sccc2Oc2ccc([N+](=O)[O-])cc2F)c(Cl)cc1Cl	n	n[15.4 µM]	n	n	14µM	n
CCOc1ccc(NC(=O)c2cc(S(=O)(=O)NC3CCCC3)ccc2F)cc1	n	x	x	n	n	x
CCc1cccc(NC(=O)Cn2c(=O)n(CCc3ccc(OC)c(OC)c3)c(=O)c3ccccc32)c1	n	x	x	x	u	x
CCOCCCNC(=S)NCCCNc1nc2ccc(C)cc2cc1C#N	n	x	x	x	x	x
O=C(Nc1ccc(N2CCCC2)cc1)c1ccccc1F	n	n	-85.3%	n	n	n
Cc1cccc(N=C2NN=C(c3c(C)[nH]c4ccccc34)CS2)c1	n	n	n	n	18µM	n
COc1ccc(CCNC(=O)Cn2c(=O)c3sccc3n(CC(=O)Nc3cccc(C(F)(F)F)c3)c2=O)cc1OC	n	x	x	n	n	x
CCN(CC)C(=O)c1cc(-c2ccccc2OC)on1	n	n	n	n	25µM	u
FC(F)(F)c1cc(-c2ccccc2)nc2ncnn12	n	n	n	n	28µM	n
CC1(C)CC(=O)c2c(-c3cccs3)n[nH]c2C1	n	n	x	n	25µM	u
CC(C)c1nc(N2CCOCC2)c(C#N)c2c1CCCC2	n	u	n	n	32µM	n
COc1ccc2c(c1OC)C(=O)OC2Nc1nc2ccccc2s1 (stereo not given)	n	n	n	n	n	n[15.4 µM]
Cc1cccc(NC(=O)COC(=O)C2COc3ccccc3O2)c1C (stereo not given)	x	n	n	n	n	n
CCOc1ccc(CC(=O)N/N=C/c2cccnc2)cc1	n	n	n	n	16µM	n[15.4 µM]
O=C(Nc1ccc(C(F)(F)F)cc1)C1(c2ccccc2)CC1	n	n	n	-63	n	n[15.4 µM]
CCOC(=O)c1ccccc1NC(=O)c1cn(-c2ccc(C)c(C)c2)c(=O)c2ccccc12	n	n	n	n	12.6µM	n
SMILES	RXFP1 ag	gsp antag	Akt phos inh	RXFP1 antag	ClpP mod	gsp ag
Cc1csc2nc(=O)c3ccccc3n12	n	n	n	n	11.2µM	u
O=C(Nc1ccc2nccnc2c1)N1CCCCCC1	x	x	x	x	n	x
CN(C)c1ccc(/C=C/c2cc3ccccc3cn2)cc1	x	x	x	x	n	x
COc1ccc2[nH]c3c(=O)n(CCCCC(=O)N4CCCC4)c(=S)[nH]c3c2c1	n	n	n	-107	n	n
O=C(CSc1nnc(-c2cccs2)n1-c1ccccc1)Nc1ccccc1	u	n	-92%	n	u	u
COc1ccc(-c2nn(-c3ccccc3)cc2/C=C/C(=O)OCC(=O)Nc2ccc(C#N)cc2)cc1	n	n	n	x	28µM	n
COc1ccc(-c2cc3nc(-c4ccccc4)cc(N4CCCC(O)C4)n3n2)cc1 (stereo not given)	n	35.5µM	n	n	n	u
Cc1noc(C)c1CSCC(=O)Nc1nc2ccc(S(C)(=O)=O)cc2s1	n	n	n	n	x	n[15.4 µM]
COc1cccc(COc2ccc3c(C)c(Cc4ccccc4)c(=O)oc3c2)c1	x	n	n	n	13µM	n

From PubChem BioAssay
